A number with no mark means an inactive call.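 How the source made its calls: active = AUC reduced over 20% with Padj below 0.05 in at least 2 of 3 replicates; inactive = otherwise.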
Legend:
Assay in all cases: growth AUC relative to DMSO control (median of replicates) (fraction); higher = more growth (less inhibition), active = hit call of the paper
Conditions in all cases: 20 µM; 24 h
Akkermansia muciniphila = test system: Akkermansia muciniphila
How it was run: (§1)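 Gut bacterial monocultures in mGAM were treated with 20 µM compound (1% DMSO) and grown anaerobically at 37 °C in round-bottom 96-well plates from OD600 0.05. OD600 was read hourly for 24 h, with the minimum OD set to 0. Area under the growth curve was normalised to the plate median of solvent-only wells, or to row and column medians on the industrial chemical plate. Each value is the median of three biological replicates, each grown on a separate day.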

Bacteroides caccae = test system: Bacteroides caccae
How it was run: as §1

Bacteroides clarus = test system: Bacteroides clarus
How it was run: as §1

Bacteroides dorei = test system: Bacteroides dorei
How it was run: as §1

Bacteroides stercoris = test system: Bacteroides stercoris
How it was run: as §1

[1] = test system: Bacteroides thetaiotaomicron
How it was run: as §1

Bacteroides uniformis = test system: Bacteroides uniformis
How it was run: as §1

[2] = test system: Bifidobacterium longum subsp. longum
How it was run: as §1

Clostridium difficile = test system: Clostridium difficile
How it was run: as §1

Collinsella aerofaciens = test system: Collinsella aerofaciens
How it was run: as §1

Coprococcus comes = test system: Coprococcus comes
How it was run: as §1

Escherichia coli ED1a = test system: Escherichia coli ED1a
How it was run: as §1

Escherichia coli IAI1 = test system: Escherichia coli IAI1
How it was run: as §1

Eubacterium rectale = test system: Eubacterium rectale
How it was run: as §1

[3] = test system: Fusobacterium nucleatum subsp. animalis
How it was run: as §1

Lactobacillus gasseri = test system: Lactobacillus gasseri
How it was run: as §1

Lactobacillus paracasei = test system: Lactobacillus paracasei
How it was run: as §1

Odoribacter splanchnicus = test system: Odoribacter splanchnicus
How it was run: as §1

[4] = test system: Parabacteroides distasonis
How it was run: as §1

Parabacteroides merdae = test system: Parabacteroides merdae
How it was run: as §1

Structure (SMILES)	growth AUC (Akkermansia muciniphila)	growth AUC (Bacteroides caccae)	growth AUC (Bacteroides clarus)	growth AUC (Bacteroides dorei)	growth AUC (Bacteroides stercoris)	growth AUC [1]	growth AUC (Bacteroides uniformis)	growth AUC [2]	growth AUC (Clostridium difficile)	growth AUC (Collinsella aerofaciens)	growth AUC (Coprococcus comes)	growth AUC (Escherichia coli ED1a)	growth AUC (Escherichia coli IAI1)	growth AUC (Eubacterium rectale)	growth AUC [3]	growth AUC (Lactobacillus gasseri)	growth AUC (Lactobacillus paracasei)	growth AUC (Odoribacter splanchnicus)	growth AUC [4]	growth AUC (Parabacteroides merdae)
CCOP(=O)(OCC)OCC	1.06	0.991	1.03	0.972	1.03	1.02	1.03	0.971	0.989	0.967	1.01	1.01	1.07	1.01	1.07	0.931	0.964	1.05	1.03	1.05
Nc1c(Cl)cc([N+](=O)[O-])cc1Cl	0.958	0.927	0.973	0.967	0.875	0.986	1.05	1.07	1	0.897	1.01	0.951	0.962	1.08	0.898	0.923	1.1	1.03	0.933	0.93
Cc1cc(Cl)ccc1O[C@H](C)C(=O)O	1.04	0.841	1	0.982	1.15	0.991	0.958	1.01	0.972	0.968	1.01	1	0.98	1.06	1.08	0.873	0.979	1.1	0.961	0.956
CN1CSC(=S)N(C)C1	1.02	1.01	0.939	1.03	0.942	0.976	1.05	1.01	0.976	1.07	0.957	0.991	0.994	1.06	0.966	1.07	1.04	0.988	0.991	0.976
CNC(=O)c1cc(Cl)cc(C)c1NC(=O)c1cc(Br)nn1-c1ncccc1Cl	0.893	1	0.952	0.999	0.946	0.967	0.976	0.969	0.964	1.02	0.991	0.988	0.995	0.961	0.867	1.03	0.961	0.926	1.01	0.98
COC(=O)/C(C)=C/OP(=S)(OC)OC	0.968	0.992	0.963	0.985	1.02	0.978	0.96	1.02	0.984	1.03	0.989	0.987	0.97	0.95	1.01	1.06	1.07	0.95	1.03	0.999
O=C(Cc1ccccc1)N/C(=N\OCC1CC1)c1c(C(F)(F)F)ccc(F)c1F	1.23	0.936	0.965	0.945	0.852	0.959	0.912	0.975	0.957	0.915	1.01	0.983	0.972	1.03	0.937	0.842	0.946	0.911	0.612 (active)	0.877
O=C1C[C@@H]2OCC=C3CN4CC[C@]56c7ccccc7N1[C@H]5[C@H]2[C@H]3C[C@H]46	0.985	0.968	0.998	0.93	0.898	0.964	1.01	1.09	0.972	0.942	0.984	0.973	0.985	1	0.909	0.928	1.09	1.08	0.988	0.967
CCOC(=O)CCN(SN(C)C(=O)Oc1cccc2c1OC(C)(C)C2)C(C)C	1.1	1.04	0.985	1	0.982	1.02	1.05	1.01	0.999	0.978	1.01	0.994	1.01	1.1	0.907	0.911	1.01	1.02	1.05	0.979
CCCCC(O)(Cn1cncn1)c1ccc(Cl)cc1Cl (stereo not given)	0.965	0.944	0.96	0.97	1.22	0.92	0.971	1.02	0.92	1	0.946	0.987	0.996	0.783 (active)	1.04	0.952	0.936	0.894	1.01	0.931
CON(C)C(=O)Nc1ccc(Cl)cc1	0.997	1.02	0.983	1.03	0.97	1.03	0.999	1.12	1	1.02	1.02	1.01	1	0.999	0.96	1.04	0.97	0.998	1.02	1.02
COP(=S)(Oc1cc(Cl)c(Br)cc1Cl)c1ccccc1 (stereo not given)	0.925	0.949	0.928	1.02	1.44	0.98	0.993	1.02	1.03	0.976	1.02	1.01	0.992	0.893	1.03	0.852	0.982	1.03	0.957	1.01
N#CC(CCc1ccc(Cl)cc1)(Cn1cncn1)c1ccccc1 (stereo not given)	1.02	0.967	0.961	0.952	0.941	0.94	0.873	0.978	0.957	0.968	0.969	1.03	1.02	1.07	0.942	0.904	0.952	0.88	0.57 (active)	0.96
COP(=S)(OC)Oc1ccc(S(N)(=O)=O)cc1	1.02	1.03	0.995	1	0.984	0.984	1.02	0.969	0.992	0.984	1.01	0.976	0.999	0.901	0.998	1.06	1.05	1	0.992	1.01
COP(=S)(OC)Oc1cc(Cl)c(Cl)cc1Cl	1.09	0.936	1.02	0.947	1.17	1.03	0.939	0.947	1.02	1.04	0.979	1	0.971	0.945	1.06	1	1.02	0.88	0.936	0.983
O=[N+]([O-])c1c(Cl)c(Cl)c(Cl)c(Cl)c1Cl	0.814	0.777	0.816	0.972	0.986	0.915	0.917	0.808	1.01	1.04	0.821	1	1.01	0.909	0.942	1.16	0.945	0.946	0.969	0.942

Structure (SMILES)	growth AUC (Akkermansia muciniphila)	growth AUC (Bacteroides caccae)	growth AUC (Bacteroides clarus)	growth AUC (Bacteroides dorei)	growth AUC (Bacteroides stercoris)	growth AUC [1]	growth AUC (Bacteroides uniformis)	growth AUC [2]	growth AUC (Clostridium difficile)	growth AUC (Collinsella aerofaciens)	growth AUC (Coprococcus comes)	growth AUC (Escherichia coli ED1a)	growth AUC (Escherichia coli IAI1)	growth AUC (Eubacterium rectale)	growth AUC [3]	growth AUC (Lactobacillus gasseri)	growth AUC (Lactobacillus paracasei)	growth AUC (Odoribacter splanchnicus)	growth AUC [4]	growth AUC (Parabacteroides merdae)
OCC1C(CO)C2(Cl)C(Cl)=C(Cl)C1(Cl)C2(Cl)Cl (stereo not given)	0.817	0.721 (active)	0.818	0.859	0.259	0.799 (active)	0.275 (active)	1.04	0.901	0.947	0.934	0.994	0.975	1.07	1	0.827	1.01	0.59 (active)	1.09	0.892
CNC(=O)c1cc(C#N)cc(C)c1NC(=O)c1cc(Br)nn1-c1ncccc1Cl	0.947	1.04	0.977	1.01	0.933	0.982	0.995	0.999	1	0.981	0.996	1.01	1.02	0.972	0.88	1.12	1.02	0.99	1.02	0.983
N#Cc1nn(-c2c(Cl)cc(C(F)(F)F)cc2Cl)c(N)c1S(=O)(=O)C(F)(F)F	1.09	0.823	0.966	0.961	1.16	0.996	0.961	0.936	0.866	1.03	0.968	1.04	1.02	0.945	1.01	1.01	0.929	0.978	0.904	0.97
CNC(=O)O/N=C/C(C)(C)SC	0.909	1.03	0.993	1.03	0.943	0.987	1.01	0.957	0.979	1.04	1.01	1.01	1.03	0.966	0.939	1.12	0.99	1	1.03	0.961
CC(C)=CC1C(C(=O)OC(C#N)c2cccc(Oc3ccccc3)c2)C1(C)C (mixture of isomers)	0.826	0.964	0.994	0.989	1.11	1.01	1.06	0.914	1	0.935	0.983	1	0.967	0.965	0.921	0.921	1.23	1.01	1	1
CC1(C)CON(Cc2ccccc2Cl)C1=O	1.11	0.927	1.01	0.917	0.996	0.98	0.949	0.938	0.977	0.947	1.01	0.965	1.02	1.12	1.05	0.837	1.05	0.899	0.838	0.985
O=C(O)CCCOc1ccc(Cl)cc1Cl	0.929	1.04	0.978	1.02	0.922	1.02	1.07	1.06	1.01	0.984	1.05	0.984	0.981	1.18	0.933	1.01	1	1.11	0.919	0.979
CP(=O)(O)CCC(N)C(=O)[O-].[NH4+] (stereo not given)	1.08	1.04	1.03	0.977	1.2	1	1.02	1.02	1.01	1.02	1.06	1.02	1.02	1.08	1.17	0.944	1.08	1.02	1.1	1.03
CNC(=O)CSP(=O)(OC)OC	1.07	1.03	1.02	1.03	1.04	0.997	1.01	1.06	1.03	1.03	1.04	1.01	1.03	1.01	1.04	1.06	1.05	1.05	1.02	1.01
ClC1=C(Cl)C2(Cl)C3C4C=CC(C4)C3C1(Cl)C2(Cl)Cl (stereo not given)	1.11	1.02	0.987	1.01	1.02	1.03	1.01	0.998	1.02	1.01	1.02	0.996	1.02	0.986	1	0.955	0.997	1.05	1.05	1.02
CCCCC(C#N)(Cn1cncn1)c1ccc(Cl)cc1 (stereo not given)	1.04	1.02	0.952	0.98	0.861	0.984	0.975	1.04	0.985	0.959	1.02	0.966	0.97	1.01	1.02	0.965	0.916	1.04	1.02	0.988
ClC1=C(Cl)C2(Cl)[C@H]3[C@@H]4O[C@@H]4[C@H](Cl)[C@H]3C1(Cl)C2(Cl)Cl (single isomer, unassigned; isomer b)	1.29	0.98	0.973	0.933	0.752	0.96	0.89	1.19	1.01	0.957	0.931	0.995	0.983	0.979	0.923	0.95	0.501	1.07	1.03	0.969
CC(Cc1ccc(C(C)(C)C)cc1)CN1CCCCC1 (stereo not given)	0.735	0.963	0.951	1.01	1.15	0.974	1.02	0.99	0.971	0.959	0.931	0.998	0.932	1.03	1.02	0.988	1.03	1.05	0.946	0.997
CC(C1CC1)C(O)(Cn1cncn1)c1ccc(Cl)cc1 (mixture of isomers)	1.04	0.83	0.987	0.941	1.41	0.893	0.929	1.09	0.966	0.926	0.936	1.01	0.971	1.02	1.09	0.975	1.06	0.8	1.01	0.988
CC(C)(C)[C@@H](O)[C@H](Oc1ccc(Cl)cc1)n1cncn1	1.06	0.904	1.02	0.953	1.25	0.948	0.975	0.998	1	0.988	0.974	0.977	0.999	1.08	1.05	1.08	1.09	0.833	0.972	1.01
COC(=O)N(C(=O)N1CO[C@@]2(C(=O)OC)Cc3cc(Cl)ccc3C2=N1)c1ccc(OC(F)(F)F)cc1	0.961	0.952	0.965	0.982	0.965	0.873	0.98	0.83	0.916	0.884	0.857	0.946	0.939	1.09	0.92	0.654	0.896	0.994	0.808	0.901

Source: the supplement of paper PMC12669032
